High-throughput results (PubChem BioAssay)
HSP90 inh: HSP90 inhibitors, primary screen, cell lysate, luminescence; Heat shock protein HSP 90 (rabbit reticulocyte lysate; luciferase refolding); Rabbit reticulocyte lysate, luciferase refolding luminescence, 3 h; inhibition, % at 5.6 µM; actives 0.91% (n = 290,000);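 active = inhibition above the screen-wide mean plus 3 SD, computed separately per campaign, cut at about 16% in these data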;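 also: inhibitors lower the luminescence because luciferase stays unfolded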
SENP7 inh: SENP7 protease inhibitors, primary screen, biochemical, luminescence, uHTS. inhibition, % at 5 µM. recombinant SENP7, Z-RLRGG-aminoluciferin luminescence, 40 min. Sentrin-specific protease 7 (Homo sapiens), Q9BQF6. actives 1.5% (n = 330,000);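 active = inhibition above about 50% at the single test dose, limit read from the data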
Target sequence (Q9BQF6 706-1050 limits assumed): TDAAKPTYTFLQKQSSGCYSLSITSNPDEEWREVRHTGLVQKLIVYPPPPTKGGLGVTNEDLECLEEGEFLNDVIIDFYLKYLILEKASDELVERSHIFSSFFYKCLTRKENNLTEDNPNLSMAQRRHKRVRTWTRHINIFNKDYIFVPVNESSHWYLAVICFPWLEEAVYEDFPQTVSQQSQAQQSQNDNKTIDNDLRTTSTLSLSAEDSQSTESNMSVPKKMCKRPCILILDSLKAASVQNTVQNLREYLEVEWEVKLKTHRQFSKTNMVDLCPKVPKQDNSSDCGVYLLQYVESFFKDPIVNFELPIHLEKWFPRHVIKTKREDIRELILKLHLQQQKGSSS
SENP6 inh: SENP6 protease inhibitors, primary screen, biochemical, luminescence, uHTS; Sentrin-specific protease 6 (Homo sapiens), Q9GZR1; actives 1.8% (n = 330,000); Recombinant SENP6 catalytic domain, aminoluciferin luminescence; inhibition, % at 10 µM;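 active = inhibition above about 50% at the single tested dose, limit read from the data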
SENP8 block-1: human SENP8 protease inhibitors, primary screen, biochemical, fluorescence, Nedd8 protein substrate, uHTS; recombinant SENP8; inhibition, % at 20 µM; actives 0.64% (n = 360,000); in the data active = inhibition mostly above about 40%, no sharp cut-off; inactive = mostly below about 27%
Target sequence (Q96LD8 whole entry, looked up): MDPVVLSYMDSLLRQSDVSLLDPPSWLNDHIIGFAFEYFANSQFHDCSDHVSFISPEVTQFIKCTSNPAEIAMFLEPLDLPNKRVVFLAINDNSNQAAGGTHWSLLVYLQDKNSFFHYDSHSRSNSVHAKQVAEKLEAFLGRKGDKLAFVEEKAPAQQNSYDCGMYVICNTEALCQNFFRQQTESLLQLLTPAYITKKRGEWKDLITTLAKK
SENP8 block-2: SENP8 protease inhibitors, primary screen, biochemical, luminescence; Sentrin-specific protease 8 (Homo sapiens), Q96LD8; purified SENP8, Z-RLRGG-aminoluciferin cleavage; inhibition, % at 10 µM; actives 1.2% (n = 330,000); AID 2540, 2010; in the data active = inhibition above about 50%
Hits are given with their value; n = inactive; x = not tested or not shown. This is a sample that favours compounds with a hit; in the whole collection about 2.7% have one here.

SMILES	HSP90 inh	SENP7 inh	SENP6 inh	SENP8 block-1	SENP8 block-2
CC(C(=O)O/N=C(\N)c1ccccn1)c1ccc([N+](=O)[O-])cc1 (stereo not drawn)	n	n	n	n	n
Cn1cc([N+](=O)[O-])c(C(=O)N/N=C\c2c[nH]c3ccccc23)n1	n	n	n	n	n
Cc1ccc2cccc(NC3OC(=O)c4ccccc43)c2n1 (stereo not drawn)	n	n	51	n	n
CCN=c1scc(-c2ccccc2)n1/N=C/c1ccccn1	n	52.1	62.6	n	n
CC(Nc1cccc2ccccc12)C(=O)N/N=C/c1ccc([N+](=O)[O-])cc1 (stereo not drawn)	n	n	81	n	n
O=C1C(=O)c2cccnc2-c2ncccc21	x	x	x	110.3	x
OCCCNc1ncnc2c1cnn2-c1ccc(Cl)cc1	16	n	n	n	n
O=C(Cc1ccccc1)NCC(=O)N1CCc2ccccc2C1	n	n	n	n	n
Cc1nc2ccc(C(=O)O)cc2nc1C	n	n	n	n	n
COc1cc(CNC2CCCC2)c(Br)cc1OC1CCCC1	n	n	n	n	n
CC(=O)[C@H]1[C@@H]2C(=O)N(c3cccc(Cl)c3)C(=O)[C@@H]2[C@H]2c3ccccc3C=CN21	n	n	52.8	n	n
COc1ccccc1Nc1ncccc1C(=O)O	n	n	n	n	n
O=C1c2ccccc2C(=O)c2c1cccc2N1CCOCC1	n	n	n	43	n
Brc1ccc(N=C/C=C/C=C/Nc2ccc(Br)cc2)cc1	n	n	n	n	n
CN1CCN(C2=C(Cl)C(=O)c3ccccc3C2=O)CC1	x	x	x	73	x
COc1ccc(CNc2nc3ccccc3n2C)c(OC)c1	n	61	n	n	60
CC(C)(C)c1cc(CCC(=O)NNC(=O)c2ccco2)cc(C(C)(C)C)c1O	n	n	n	n	n
NC(=O)C1CCN(C2=C(NS(=O)(=O)c3ccc(Br)cc3)C(=O)c3ccccc3C2=O)CC1	n	n	n	41.0	n
COc1ccc(N2C(=O)C(C)(C)C2c2c(O)ccc3ccccc23)cc1 (stereo not drawn)	17	n	n	n	n
Cc1ccc(-c2ccc(/C=N/NC(=S)Nc3ccccc3)o2)cc1[N+](=O)[O-]	n	n	n	n	n
COc1cc(OC)cc(C(=O)Nc2cccc(NC(=O)c3ccccc3)c2)c1	n	n	n	n	n
COc1ccc(C(C#N)N2N=C(c3ccccc3)CC2c2ccccc2)cc1OC (stereo not drawn)	n	73	n	n	n
Brc1csc(/C=N/Nc2nc3ccccc3s2)c1	n	76	n	n	57
Nc1nc2c(s1)CCc1c-2cnn1-c1ccccc1	n	n	62	n	n
COc1ccc(/C=C2\Cc3ccccc3C2=O)cc1OC	n	x	x	n	x
SMILES	HSP90 inh	SENP7 inh	SENP6 inh	SENP8 block-1	SENP8 block-2
CCC(Oc1ccccc1)C(=O)NC1C(=O)N2C1SC(C)(C)C2C(=O)O (stereo not drawn)	n	61	n	n	n
COc1cc(C(C)=O)ccc1OCC(O)Cn1nc(C)c(C(C)=O)c1C (stereo not drawn)	n	n	n	n	n
CC(N=Cc1cccc(O)c1O)c1ccccc1 (stereo not drawn)	n	n	n	81	n
Cc1ccc(S(=O)(=O)c2c(N)n(CCCN(C)C)c3nc4ccccc4nc23)cc1	n	n	n	n	n
CCCC(=O)NC(c1cccs1)c1cc([N+](=O)[O-])c2cccnc2c1O (stereo not drawn)	n	x	x	51.7	x
O=c1[nH]c(/C=C/c2cccc([N+](=O)[O-])c2)c([N+](=O)[O-])c(=O)[nH]1	n	n	n	n	n
CC(=O)Nc1c(Cl)cc([N+](=O)[O-])c2ccccc12	n	n	n	n	n
Cc1nc(Nc2ccc(F)cc2)nc(Nc2ccc(F)cc2)c1[N+](=O)[O-]	n	n	n	n	n
Cc1cc(NS(=O)(=O)c2ccc(NC(=O)C(F)(F)F)cc2)nc(C)n1	n	n	n	n	n
O=C(Cc1ccccc1F)NCC1(N2CCOCC2)CCCCC1	n	n	n	n	n
CCN(CC)S(=O)(=O)c1cccc(C(=O)OC2CC(C)OC2=O)c1 (stereo not drawn)	16	n	n	n	n
COc1ccc(N/N=C(\C=N\O)C(=O)c2ccc(OC)cc2)cc1	n	n	n	44.2	n
CCN(CC(=O)NCc1ccc(Cl)cc1)C(=O)c1ccc(S(=O)(=O)N(C)C)cc1	n	n	n	n	n
C/C=C/c1ccccc1OCc1ccc(C(=O)O)o1	n	n	n	n	n
O=C1c2ccccc2C(=O)C1(O)O	x	n	57	x	62
Cc1cc(C[n+]2cc(Br)ccc2N)c2ncccc2c1	n	n	n	n	n
CCOC(=O)c1cc(-c2ccc(C)o2)n[nH]1	n	n	n	n	n
Cc1cc(C(=O)CSc2nnc(-c3ccccc3)o2)c(C)n1CC1COc2ccccc2O1 (stereo not drawn)	16	n	n	n	n
Cc1ccc(NC(=S)NNC(=O)Nc2ccccc2)cc1	n	n	52	n	n
Nc1[nH]n2c(=O)cc(-c3ccccc3)nc2c1N=Nc1ccccc1	n	n	n	57	n
N#Cc1cc2c(nc1SCC(=O)Nc1nccs1)CCCCC2	19.7	n	n	n	n
COc1ccc(OC)c(S(=O)(=O)Nc2ccc(O)c3ccccc23)c1	n	n	n	n	n
CCCN(CC(=O)Nc1ccccc1C)C(=O)CCCc1c[nH]c2ccccc12	x	n	n	n	n
CN1C(=O)/C(=C\c2cc(N=Nc3ccccc3)ccc2O)SC1=S	n	n	n	48.8	n
CC(C)[C@H](NC(=O)N1c2ccccc2NC(=O)[C@@H]1C(C)C)C(=O)N[C@@H](C(=O)O)c1ccccc1	n	n	n	n	n
SMILES	HSP90 inh	SENP7 inh	SENP6 inh	SENP8 block-1	SENP8 block-2
COc1ccc(NC(=O)COC(=O)C2CCCCC2)c([N+](=O)[O-])c1	n	n	n	n	n
COc1cccc2c1C(=O)c1c(O)c3c(c(O)c1C2=O)C[C@@](O)(C(=O)CO)C[C@@H]3OC1CC(N)C(O)C(C)O1 (stereo partly drawn)	x	x	x	94	x
COc1ccc(NC(=O)N2CCCc3ccccc32)cc1	n	n	n	n	n
CN1CCN(c2ccc(-c3ccc4ccccc4n3)cc2)CC1	89	x	x	n	x
Cc1oc2c(c1C(=O)NCc1cccnc1)C(=O)c1ccccc1C2=O	16.4	73.6	84.3	x	n
CC(C)(C)n1ncc2c(=O)n(CC(=O)NCc3ccc(F)cc3)cnc21	16	n	n	n	n
